The list is not random: actives were taken first. Their share in the collection is about 2.8%.
SNCA viab count – cell viability loss counter-screen | HEK-293-SNCA-luc viability, GF-AFC fluorescence, 24 h | Potency, µM (doses to about 57.1 µM), inactives show at the top dose activity change, negative = cytotoxicity, most hits filed as cytotoxic | 150,000 compounds, 0.12% hits | AID 1671193;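 also: potency is read from the fitted curve at half-maximal effect; 0% = DMSO-treated cells and -100% = medium-only wells without cells; nearly all actives have a fitted effect of over 30% in size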
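Cytotoxicity counterscreen: after 24 h compound treatment of genome-edited SNCA-luciferase HEK-293 cells, live-cell protease substrate GF-AFC read by fluorescence after 30 min; activity scaled between DMSO (0%) and medium-only (-100%), curves Hill-fitted.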
KDM5B inh – KDM5B demethylase inhibition | KDM5B demethylase, FDH-coupled NADH fluorescence (FDH is formaldehyde dehydrogenase) | Potency, µM (top dose mostly 57.7 µM), actives largely listed as inhibitors | 220,000 compounds, 2.6% hits | AID 1347165; also: potency is read from the fitted curve at half-maximal effect; 0% is about no effect; nearly all actives have a fitted effect of over 70% in size
Target sequence (Q9UGL1 whole entry, looked up): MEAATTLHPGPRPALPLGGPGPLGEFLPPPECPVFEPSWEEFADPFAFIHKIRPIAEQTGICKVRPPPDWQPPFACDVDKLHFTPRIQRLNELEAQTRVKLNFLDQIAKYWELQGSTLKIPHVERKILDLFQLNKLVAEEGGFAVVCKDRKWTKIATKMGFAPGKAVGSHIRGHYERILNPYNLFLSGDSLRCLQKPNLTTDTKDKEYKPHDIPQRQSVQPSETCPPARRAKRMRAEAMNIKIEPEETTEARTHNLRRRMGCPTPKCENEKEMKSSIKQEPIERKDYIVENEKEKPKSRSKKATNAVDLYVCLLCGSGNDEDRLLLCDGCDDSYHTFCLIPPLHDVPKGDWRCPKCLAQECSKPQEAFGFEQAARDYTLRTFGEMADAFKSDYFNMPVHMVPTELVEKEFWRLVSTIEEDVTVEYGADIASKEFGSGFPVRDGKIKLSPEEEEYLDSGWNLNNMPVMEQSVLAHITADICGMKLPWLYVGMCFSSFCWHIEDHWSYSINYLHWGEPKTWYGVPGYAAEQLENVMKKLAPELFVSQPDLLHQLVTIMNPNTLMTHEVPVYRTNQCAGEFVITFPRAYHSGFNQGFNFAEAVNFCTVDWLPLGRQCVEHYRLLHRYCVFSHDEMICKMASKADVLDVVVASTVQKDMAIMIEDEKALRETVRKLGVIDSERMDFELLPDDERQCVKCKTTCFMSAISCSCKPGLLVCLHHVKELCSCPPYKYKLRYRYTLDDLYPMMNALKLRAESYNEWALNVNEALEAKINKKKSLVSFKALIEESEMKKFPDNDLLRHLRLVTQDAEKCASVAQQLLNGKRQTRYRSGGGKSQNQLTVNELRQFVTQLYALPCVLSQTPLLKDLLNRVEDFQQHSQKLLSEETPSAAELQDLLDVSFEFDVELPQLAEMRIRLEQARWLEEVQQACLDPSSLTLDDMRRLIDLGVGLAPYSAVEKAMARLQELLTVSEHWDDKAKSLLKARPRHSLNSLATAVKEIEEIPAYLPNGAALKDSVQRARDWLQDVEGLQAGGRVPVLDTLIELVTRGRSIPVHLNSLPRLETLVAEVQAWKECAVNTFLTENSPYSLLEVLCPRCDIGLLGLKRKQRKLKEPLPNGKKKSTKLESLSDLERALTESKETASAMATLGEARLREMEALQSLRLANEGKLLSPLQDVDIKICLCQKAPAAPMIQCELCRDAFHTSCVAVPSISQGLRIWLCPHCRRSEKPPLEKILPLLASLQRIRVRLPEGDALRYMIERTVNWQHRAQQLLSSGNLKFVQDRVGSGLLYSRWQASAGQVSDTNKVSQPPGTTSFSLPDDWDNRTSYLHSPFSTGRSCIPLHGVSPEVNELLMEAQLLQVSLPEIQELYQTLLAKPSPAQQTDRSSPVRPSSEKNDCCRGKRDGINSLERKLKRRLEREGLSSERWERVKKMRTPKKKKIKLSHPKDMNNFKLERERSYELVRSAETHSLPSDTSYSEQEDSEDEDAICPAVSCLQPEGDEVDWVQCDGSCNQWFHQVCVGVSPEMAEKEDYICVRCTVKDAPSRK
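Measured: NADH fluorescence change, 30 min, RT. System: KDM5BΔAP 200 nM final, H3K4me3 peptide, α-KG, Fe(II), ascorbate, NAD⁺ plus FDH, pH 7.5 HEPES. Compounds: titrated, 10 min pre-incubation with enzyme.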
SNCA expr inhib – inhibitors of alpha-synuclein (SNCA) gene expression | HEK-293 SNCA-luciferase knock-in, luminescence, 24 h | 140,000 compounds, 0.17% hits | AID 1671194 | Potency, µM (titrated, usually from 57.2 µM), for inactives: top-dose activity change, negative = inhibition, usual class: inhibitors;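 also: potency is read from the fitted curve at half-maximal effect; plate controls were DMSO cells for no effect and cell-free wells for full effect; nearly all actives have a fitted effect of over 45% in size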
IP6K1 inh – inhibitors of human IP6K1 | activity change, % (series mostly up to about 58 µM) | AID 1645851 | Q92551 | IP6K1 kinase, ADP-Glo luminescence, 2 h; hits give low values | 140,000 compounds, 0.81% hits; in the data active = activity change below about -25%; also: % is scaled to controls: 0 for no effect and ±100 for the full control effect
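ADP-Glo luminescence measures ADP made by human IP6K1 during a 2 h RT reaction with ATP/IP6 (mix at 1.3 mM/130 uM); top library doses 57.5 and 19.1 uM final.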
Numbers without * were called inactive; ! = not confirmed by another sample; [ ] = dose if it differs, or a comment. Unless noted, calls follow the shape of the dose curve; as a rule, active = well fitted curve in the direction sought with a large enough effect; inconclusive = small, poorly fitted or top-dose-only effect, or another doubt; inactive = no such curve, though single readings can be large; an effect the other way counts as inactive or inconclusive.

Cc1ccc(CNC(=O)CC2Sc3ncccc3N(C)C2=O)o1 (centres undefined) was read as SNCA viab count 6.0%, KDM5B inh inconclusive, SNCA expr inhib 5.1% and IP6K1 inh 7.0.
Nc1nc(SCC(=O)NCc2ccc(Cl)cc2Cl)n[nH]1 was read as KDM5B inh inactive.
COCCNC(=O)C1(C)CN(Cc2ccccc2)Cc2ccc(Nc3ccccc3)nc21 (centres undefined) was read as SNCA viab count -24.5%[87.6 µM], KDM5B inh 31.6µM*, SNCA expr inhib -2.6%[87.6 µM] and IP6K1 inh 1.5.
`CC1(c2noc(-c3ccccn3)n2)CCN(C(=O)CCCc2nc3ccccc3s2)CC1` gave SNCA viab count -8.8%, KDM5B inh inactive, SNCA expr inhib -11.0% and IP6K1 inh -10.8.
`c1ccc(-c2ccnc3nc(CCC4CCCC4)nn23)nc1` gave SNCA viab count 7.5%, KDM5B inh inconclusive, SNCA expr inhib 15.7% and IP6K1 inh 0.6.
O=C(c1cc(-c2ccc(F)cc2)nc2ccccc12)N1CCN(Cc2ccncc2)CC1 was read as KDM5B inh inactive.
For Cc1cc(C)c(CNC(=O)c2nc(-c3ccc(CO)cc3)cc3c2ccn3C)c(=O)[nH]1 the results were SNCA viab count -21.0%[87.6 µM], KDM5B inh 35.5µM*, SNCA expr inhib -19.3%[87.6 µM] and IP6K1 inh 1.2.
Screening Cc1ccc2nc(C3CCN(Cc4ccc(C#N)cc4)CC3)[nH]c(=O)c2c1 returned SNCA viab count 1.1%, KDM5B inh 79.4µM*!, SNCA expr inhib -15.1% and IP6K1 inh 10.6.
For O=C(Nc1cccc(F)c1)N1C[C@@H]2C[C@H](C1)c1ccc(-c3cccc(C(F)(F)F)c3)c(=O)n1C2 the results were SNCA viab count 6.9%, KDM5B inh 28.2µM*, SNCA expr inhib 30.3% and IP6K1 inh 9.7.
`Cc1nn2c(c1-c1ccccc1C(C)C)N(CCC(C)C)CCC2` gave SNCA viab count inconclusive, KDM5B inh 17.8µM*, SNCA expr inhib inconclusive and IP6K1 inh -1.7.
`O=C(NCc1nnc2ccc(-c3ccc(Cl)cc3)nn12)c1cc(F)ccc1Cl` gave SNCA viab count 3.4%, KDM5B inh 15.8µM*, SNCA expr inhib -5.9% and IP6K1 inh 23.2.
Screening COc1ccc(C2(C(=O)N3CCC4(CC3)CC(N3CCOCC3)CCO4)CC2)cc1 (centres undefined) returned SNCA viab count -0.2%, KDM5B inh inactive, SNCA expr inhib -8.1% and IP6K1 inh 7.0.
Screening COC[C@@H]1CN(c2cnccn2)C[C@H]1C(=O)NCc1c(C)n[nH]c1C returned SNCA viab count 4.1%, KDM5B inh 20µM*, SNCA expr inhib 6.3% and IP6K1 inh 12.7.
For O=C(NC1CCCCCC1)c1ccc2nccn2c1 the results were SNCA viab count -9.6%[87.6 µM], KDM5B inh 28.2µM*, SNCA expr inhib 149.5%[87.6 µM] and IP6K1 inh 0.3.
`COc1ccccc1-c1nc(-c2c(C)noc2C)cc2[nH]c(C)cc12` gave SNCA viab count -2.7%[87.6 µM], KDM5B inh inactive, SNCA expr inhib 45.9%[87.6 µM] and IP6K1 inh -2.9.
Cc1cn2nc(C(=O)N3CCCC3)cc2c(N(C)Cc2ccccc2)n1 was read as SNCA viab count inconclusive, KDM5B inh inconclusive, SNCA expr inhib inconclusive and IP6K1 inh 0.1.
Screening CC(=O)N1CCCN(C(=O)c2ccc3c(c2)NC(C)(COc2cccnc2)CO3)CC1 (centres undefined) returned SNCA viab count -1.8%[87.6 µM], KDM5B inh inactive, SNCA expr inhib inconclusive and IP6K1 inh 10.3.
`Cc1cc(C)cc(C(=O)NCc2nnc3cc(-c4nc(C5CC5)no4)ccn23)c1` gave SNCA viab count -3.1%, KDM5B inh inactive, SNCA expr inhib -13.6% and IP6K1 inh 14.2.
For CCCCCCNC(=O)Cc1csc2nc(C)c(-c3cc(C)n(-c4ccccc4OC)n3)c(=O)n12 the results were SNCA viab count -16.8%, KDM5B inh 28.2µM*, SNCA expr inhib 3.5% and IP6K1 inh 2.3.
Cc1cc(-c2cc3[nH]ccc3c(C(=O)NCc3c(C)cc(C)[nH]c3=O)n2)ccn1 was read as SNCA viab count -15.7%[87.6 µM], KDM5B inh 11.2µM*, SNCA expr inhib 44.5%[87.6 µM] and IP6K1 inh 0.4.
`COCC(=O)Nc1ccc(-c2c(CC(C)C)nn(-c3ccccc3)c2OC(C)=O)cc1` gave SNCA viab count -4.0%, KDM5B inh inactive, SNCA expr inhib 0.8% and IP6K1 inh -1.5.
For COC(=O)[C@@H]1Cc2c([nH]c3ccccc23)[C@H]2C[C@H](NC[C@H]3CCCO3)C[C@@H](c3ccccc3F)N21 the results were SNCA viab count -13.6%, KDM5B inh 28.2µM*, SNCA expr inhib -12.0% and IP6K1 inh 8.9.
For Cc1ccc(C(=O)c2ccccc2C(=O)OCc2ccccc2C#N)cc1 the results were KDM5B inh inactive.
Screening NC(=O)c1cccc2[nH]c([C@H]3CCN(Cc4cccc(Cl)c4)C3)nc12 returned SNCA viab count -24.6%[87.6 µM], KDM5B inh 35.5µM*, SNCA expr inhib -1.9%[87.6 µM] and IP6K1 inh 13.8.

Source: PubChem
